# In PubChem BioAssay AID504905 (The Scripps Research Institute Molecular Screening Center, 2011):
# This is one part of the list. Values without a mark were called inactive. The source made the active and inactive calls. Rule as the data show it: active = activation above about 17%; inactive = the rest.
# Target: 5-hydroxytryptamine receptor 5A (Homo sapiens) (UniProt P47898)
# Experiment: HTR5A agonists in cells, counter-screen for OPRM1-OPRD1 heterodimer agonist project, cell-based, luminescence (AID 504905);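 also: 0% = vehicle-treated cells and 100% = reference agonist response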
# Settings: HTR5A agonist counterscreen, at 9.3 µM, stronger effect = higher value
# Sequence of 5-hydroxytryptamine receptor 5A (Homo sapiens) (P47898 whole entry, looked up): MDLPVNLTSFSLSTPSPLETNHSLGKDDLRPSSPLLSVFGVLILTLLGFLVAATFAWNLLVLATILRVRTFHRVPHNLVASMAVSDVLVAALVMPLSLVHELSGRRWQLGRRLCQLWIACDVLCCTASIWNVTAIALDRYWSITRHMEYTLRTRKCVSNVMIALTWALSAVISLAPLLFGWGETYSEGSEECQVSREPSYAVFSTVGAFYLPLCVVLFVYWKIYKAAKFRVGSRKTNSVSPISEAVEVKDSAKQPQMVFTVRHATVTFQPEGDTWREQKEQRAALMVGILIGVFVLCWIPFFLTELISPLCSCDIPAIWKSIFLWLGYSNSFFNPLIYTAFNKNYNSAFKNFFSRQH
row,SMILES,activation
1,CN1C(CC(=O)Nc2ccc(Br)cc2)c2ccccc2CC1(C)C (stereo unspecified),5.83%
2,CN(C)C(CNC(=O)Cc1ccc([N+](=O)[O-])cc1)c1ccccc1 (stereo unspecified),1.22%
3,O=C(NC1=CC(=O)c2ccccc2C1=O)c1ccccc1,3.59%
4,CC(OC(=O)/C=C/c1ccccc1)C(=O)Nc1ccc(C(N)=O)cc1 (stereo unspecified),0.16%
5,CC1CCCN(CCOCCOc2ccccc2-c2ccccc2)C1 (stereo unspecified),1.05%
6,O=C1N/C(=C/c2cccs2)C(=O)N1Cc1ccc(F)cc1,27.5% (active)
7,C=C(C)COc1ccc(-c2n[nH]c(C)c2-c2ccccc2)c(O)c1,5.34%
8,Cc1ccc(CN(C(=O)c2sc3ccccc3c2Cl)C2CCS(=O)(=O)C2)cc1 (stereo unspecified),1.71%
9,CN(C)C(CNC(=O)c1ccc(S(=O)(=O)NCc2ccco2)cc1)c1ccccc1 (stereo unspecified),4.56%
10,Cc1ccc(CNC(=O)CC(NC(=O)c2ccccc2)c2ccccc2)cc1 (stereo unspecified),-9.71%
11,N#CC(C(=O)c1ccc(S(=O)(=O)N2CCCCCC2)cc1)c1nc2ccccc2[nH]1 (stereo unspecified),5.09%
12,CN(CC(=O)Nc1ccc(Cl)cc1)C(=O)c1ccc(COc2ccccc2)cc1,5.21%
13,COCCCNc1nc2c(-c3cccc(C)c3)nnn2c2ccc(Cl)cc12,8.68%
14,CN(C)CCCN(C(=O)c1ccc(S(=O)(=O)N2CCCc3ccccc32)cc1)c1nc2ccc(F)cc2s1,7.49%
15,Cc1cc(C)cc(C(=O)N(CCc2ccccc2)C2=CC3CCC(C2)N3C)c1 (stereo unspecified),-1.9%
16,CCNS(=O)(=O)c1ccc(NC(=O)Nc2cccc(OC)c2)cc1,3.27%
17,COc1cccc(/C=N/Nc2cc(C)nc(-c3ccccc3O)n2)c1O,0.01%
18,CCOC(=O)c1c(C)[nH]c2c1-c1ccccc1C(=O)C2=O,9.05%
19,CCC(C(=O)OCC(=O)Nc1ccc(C(=O)Nc2ccc(OC)cc2)cc1)c1ccccc1 (stereo unspecified),5.87%
20,CCOC(=O)C1(CC2CCCCO2)CCN(Cc2nc(-c3cccs3)oc2C)CC1 (stereo unspecified),3.31%
21,Cc1ccc(-n2c(SCC(=O)NCCC3=CCCCC3)nc3n[nH]c(C)c3c2=N)cc1Cl,1.57%
